Measured potencies and affinities stand elsewhere.

In one test the test system is Candida albicans. The note with it: 32 ug/mL.
A word on the Inhibition: it is the relative decrease from the control value, in per cent. Regarding `O=C1C[C@H]2[C@H](/C=N/NC(=O)c3ccncc3)[C@H](C[C@@H]2Cl)O1`, the Inhibition came out at 3.46%.
`O=C(N/N=C/COc1cccc(Cl)c1)c1ccncc1`: the Inhibition was 1.44%.
`O=C(N/N=C1\C[C@@H]2[C@H](COC(c3ccccc3)(c3ccccc3)c3ccccc3)C[C@H](CO)[C@@H]2C1)c1ccncc1`: the Inhibition came to 12.2%.
On the same count and under the same terms, the same measure for `O=C(N/N=C1/C[C@@H]2[C@H](COC(c3ccccc3)(c3ccccc3)c3ccccc3)C[C@H](COC(c3ccccc3)(c3ccccc3)c3ccccc3)[C@@H]2C1)c1ccncc1`: 2.84%; for `O=C(NN=C[C@H]1[C@H]2CC(O)OC[C@H]2C[C@H]1O)c1ccncc1` (some centres undefined): 3.89%; for `O=C(N/N=C1/C[C@@H]2[C@@H](C(=O)O)[C@H]1C[C@H]2Cl)c1ccncc1`: 7.78%.
Consider `O=C(ON/N=C/[C@@H]1[C@@H]2C[C@H](Cl)[C@H]1C[C@H]2O)c1ccncc1`, for which the Inhibition stood at 5.82%.
Still for that read-out and setting: with `O=C(N/N=C/CCCO)c1ccncc1` the figure was 0.75%.
In the case of `O=C(NN=C[C@H]1[C@@H]2CCO[C@@H]2C[C@@H]1O)c1ccncc1`, the Inhibition was determined as 2.27%.
Same read-out and setting: with `O=C(N/N=C/C[C@@H]1[C@@H](/C=C/[C@@H](O)COc2ccccc2)[C@H](O)C[C@@H]1O)c1ccncc1` the figure was 0.82%; with `O=C(NN=CC[C@@H]1[C@@H](/C=C/[C@@H](O)CCc2ccccc2)[C@H](O)C[C@@H]1O)c1ccncc1`, -1.24%.
Still for that read-out and setting: with `COC(=O)CCCCCC[C@@H]1[C@@H](/C=N/NC(=O)c2ccncc2)[C@H](O)C[C@@H]1O` the figure was 0.11%; with `COC(=O)CCCCCC[C@@H]1[C@@H](/C=N/NC(=O)c2ccncc2)[C@H](OC(=O)c2ccccc2)C[C@@H]1O`, 0.87%; with `O=C(N/N=C/C[C@@H]1[C@@H](/C=N/NC(=O)c2ccncc2)[C@H](O)C[C@@H]1O)c1ccncc1`, 0.98%.
Regarding `O=C(N/N=C1\C[C@@H]2[C@@H](CO)[C@H]1C[C@H]2Cl)c1ccncc1`, the Inhibition was -0.38%.
The same measure, in the same setting: the same measure for `O=C(NN=CC[C@H]1[C@H](CO)[C@@H](O)C[C@H]1O)c1ccncc1`: 0.85%.
Same read-out and setting: the same measure for `CC(C)(C)[Si](C)(C)O[C@H](/C=C/[C@@H]1[C@@H](CC=NNC(=O)c2ccncc2)[C@@H](O)C[C@H]1O[Si](C)(C)C(C)(C)C)CCc1ccccc1`: 0.84%; for `O=C(NNC(=O)[C@@H]1C[C@H](C(=O)O)[C@@H]2CCC[C@@H]21)c1ccncc1`: 2.57%; for `O=C(NN=CC[C@@H]1[C@@H](/C=C/[C@@H](O)CCc2ccccc2)[C@H](OC(=O)c2ccccc2)C[C@@H]1O)c1ccncc1`: 5.97%.
For the compound `O=C(NNC(=O)c1ccc([N+](=O)[O-])cc1C(=O)O)c1ccncc1`, the Inhibition worked out at 3.64%.
Same read-out and setting: with `O=C(NNC(=O)[C@@H]1C[C@H](C(=O)O)[C@@H]2CC=C[C@@H]21)c1ccncc1` the figure was 1.29%.
Still for that read-out and setting: with `O=C(N/N=C/C[C@@H]1[C@@H](/C=C/[C@@H](O)COc2cccc(Cl)c2)[C@H](O)C[C@@H]1O)c1ccncc1` the figure was 0.21%; with `O=C(N/N=C1\CC[C@@H]2[C@H]1[C@H](OC(=O)c1ccccc1)C[C@@H]2OC(=O)c1ccccc1)c1ccncc1`, 12.8%.
In the case of `CC(C)(C)[Si](C)(C)OC[C@H]1[C@H](CC=NNC(=O)c2ccncc2)[C@H](O)C[C@@H]1O[Si](C)(C)C(C)(C)C`, the Inhibition was 3.64%.
Same read-out and setting: the same measure for `O=C(N/N=C1/C[C@H]2[C@H](CO)[C@@H]1C[C@@H]2Cl)c1ccncc1`: 2.15%; for `O=C(N/N=C1/C2C[C@H]3C(C2CO)[C@H]13)c1ccncc1` (some centres undefined): 0.37%; for `O=C(N/N=C1/C[C@@H]2[C@H](C1)[C@H](OC(=O)c1ccccc1)C[C@@H]2OC(=O)c1ccccc1)c1ccncc1`: 16.2%.
On the same count and under the same terms, the same measure for `O=C(NNC(c1ccccc1)(c1ccccc1)c1ccccc1)c1ccncc1`: 3.62%; for `O=C(NNC(=O)c1cccc([N+](=O)[O-])c1C(=O)O)c1ccncc1`: 1.9%; for `COC(=O)C[C@H]1[C@H](/C=N\NC(=O)c2ccncc2)[C@@H](O[Si](C)(C)C(C)(C)C)C[C@@H]1Cl`: 1.67%.
Still for that read-out and setting: with `O=C(NN=CC[C@@H]1[C@@H](COC2CCCCO2)[C@H](OC2CCCCO2)C[C@@H]1O)c1ccncc1` (some centres undefined) the figure was 1.39%.
Consider `O=C1C[C@@H]2[C@@H](C=NNC(=O)c3ccncc3)[C@@H](C[C@H]2Cl)O1`, for which the Inhibition was 2.47%.
The same measure, in the same setting: with `O=C(N/N=C/C[C@@H]1[C@@H](CO)[C@H](O)C[C@@H]1O)c1ccncc1` the figure was 0.37%.
`O=C(N/N=C1/C2C[C@H]3C(C2C(=O)O)[C@@H]13)c1ccncc1` (some centres undefined): the Inhibition is 0.22%.
Same read-out and setting: with `CC(C)(C)[Si](C)(C)OCC1C2C[C@H]3C1[C@@H]3/C2=N/NC(=O)c1ccncc1` (some centres undefined) the figure was -2%.
Still for that read-out and setting: the same measure for `O=C(N/N=C/[C@@H]1C[C@H](CO)[C@@H]2CCC[C@@H]21)c1ccncc1`: 0.02%.
On to `NNC(=O)c1ccncc1` [ISONIAZID], for which the Inhibition amounted to 0.98%.

Another test concerns Cryptococcus neoformans. The note with it: Concentration 32 ug.mL-1; ASSAY_TEST Inhibition of Fungal Growth; detection method Resazurin; Absorption (OD600-OD570); plate type 384well; NBS; CORNING #3640.
Take `O=C1C[C@H]2[C@H](/C=N/NC(=O)c3ccncc3)[C@H](C[C@@H]2Cl)O1`: the Inhibition is recorded as -80.73%.
For `O=C(N/N=C/COc1cccc(Cl)c1)c1ccncc1`, the Inhibition is given as -88.39%.
The same measure, in the same setting: the same measure for `O=C(N/N=C1\C[C@@H]2[C@H](COC(c3ccccc3)(c3ccccc3)c3ccccc3)C[C@H](CO)[C@@H]2C1)c1ccncc1`: -65.69%; for `O=C(N/N=C1/C[C@@H]2[C@H](COC(c3ccccc3)(c3ccccc3)c3ccccc3)C[C@H](COC(c3ccccc3)(c3ccccc3)c3ccccc3)[C@@H]2C1)c1ccncc1`: -17.15%.
On the same count and under the same terms, the same measure for `O=C(NN=C[C@H]1[C@H]2CC(O)OC[C@H]2C[C@H]1O)c1ccncc1` (some centres undefined): -80.47%.
Same read-out and setting: with `O=C(N/N=C1/C[C@@H]2[C@@H](C(=O)O)[C@H]1C[C@H]2Cl)c1ccncc1` the figure was -56.2%.
Turning to `O=C(ON/N=C/[C@@H]1[C@@H]2C[C@H](Cl)[C@H]1C[C@H]2O)c1ccncc1`, the Inhibition is -97.88%.
`O=C(N/N=C/CCCO)c1ccncc1`: the Inhibition is listed as -50.92%.
In the case of `O=C(NN=C[C@H]1[C@@H]2CCO[C@@H]2C[C@@H]1O)c1ccncc1`, the Inhibition was -54.08%.
For the compound `O=C(N/N=C/C[C@@H]1[C@@H](/C=C/[C@@H](O)COc2ccccc2)[C@H](O)C[C@@H]1O)c1ccncc1`, the Inhibition is -89.18%.
The same measure, in the same setting: with `O=C(NN=CC[C@@H]1[C@@H](/C=C/[C@@H](O)CCc2ccccc2)[C@H](O)C[C@@H]1O)c1ccncc1` the figure was -90.23%; with `COC(=O)CCCCCC[C@@H]1[C@@H](/C=N/NC(=O)c2ccncc2)[C@H](O)C[C@@H]1O`, -95.51%.
For `COC(=O)CCCCCC[C@@H]1[C@@H](/C=N/NC(=O)c2ccncc2)[C@H](OC(=O)c2ccccc2)C[C@@H]1O`, the Inhibition is -95.25%.
Same read-out and setting: the same measure for `O=C(N/N=C/C[C@@H]1[C@@H](/C=N/NC(=O)c2ccncc2)[C@H](O)C[C@@H]1O)c1ccncc1`: -79.15%; for `O=C(N/N=C1\C[C@@H]2[C@@H](CO)[C@H]1C[C@H]2Cl)c1ccncc1`: -60.68%; for `O=C(NN=CC[C@H]1[C@H](CO)[C@@H](O)C[C@H]1O)c1ccncc1`: -70.97%.
Take `CC(C)(C)[Si](C)(C)O[C@H](/C=C/[C@@H]1[C@@H](CC=NNC(=O)c2ccncc2)[C@@H](O)C[C@H]1O[Si](C)(C)C(C)(C)C)CCc1ccccc1`: the Inhibition is given as -66.75%.
Still for that read-out and setting: with `O=C(NNC(=O)[C@@H]1C[C@H](C(=O)O)[C@@H]2CCC[C@@H]21)c1ccncc1` the figure was -51.45%.
`O=C(NN=CC[C@@H]1[C@@H](/C=C/[C@@H](O)CCc2ccccc2)[C@H](OC(=O)c2ccccc2)C[C@@H]1O)c1ccncc1`: the Inhibition is reported as -72.55%.
For the compound `O=C(NNC(=O)c1ccc([N+](=O)[O-])cc1C(=O)O)c1ccncc1`, the Inhibition is on record as -51.18%.
On the same count and under the same terms, the same measure for `O=C(NNC(=O)[C@@H]1C[C@H](C(=O)O)[C@@H]2CC=C[C@@H]21)c1ccncc1`: -37.2%; for `O=C(N/N=C/C[C@@H]1[C@@H](/C=C/[C@@H](O)COc2cccc(Cl)c2)[C@H](O)C[C@@H]1O)c1ccncc1`: -81.79%.
As for `O=C(N/N=C1\CC[C@@H]2[C@H]1[C@H](OC(=O)c1ccccc1)C[C@@H]2OC(=O)c1ccccc1)c1ccncc1`, the Inhibition is given as -65.69%.
With `CC(C)(C)[Si](C)(C)OC[C@H]1[C@H](CC=NNC(=O)c2ccncc2)[C@H](O)C[C@@H]1O[Si](C)(C)C(C)(C)C`, the Inhibition was -64.37%.
The same measure, in the same setting: with `O=C(N/N=C1/C[C@H]2[C@H](CO)[C@@H]1C[C@@H]2Cl)c1ccncc1` the figure was -80.47%; with `O=C(N/N=C1/C2C[C@H]3C(C2CO)[C@H]13)c1ccncc1` (some centres undefined), -50.92%; with `O=C(N/N=C1/C[C@@H]2[C@H](C1)[C@H](OC(=O)c1ccccc1)C[C@@H]2OC(=O)c1ccccc1)c1ccncc1`, -110.81%.
The same measure, in the same setting: the same measure for `O=C(NNC(c1ccccc1)(c1ccccc1)c1ccccc1)c1ccncc1`: -75.72%.
For `O=C(NNC(=O)c1cccc([N+](=O)[O-])c1C(=O)O)c1ccncc1`, the Inhibition was -5.54%.
On the same count and under the same terms, with `COC(=O)C[C@H]1[C@H](/C=N\NC(=O)c2ccncc2)[C@@H](O[Si](C)(C)C(C)(C)C)C[C@@H]1Cl` the figure was -101.31%; with `O=C(NN=CC[C@@H]1[C@@H](COC2CCCCO2)[C@H](OC2CCCCO2)C[C@@H]1O)c1ccncc1` (some centres undefined), -44.06%; with `O=C1C[C@@H]2[C@@H](C=NNC(=O)c3ccncc3)[C@@H](C[C@H]2Cl)O1`, -98.94%.
On the same count and under the same terms, the same measure for `O=C(N/N=C/C[C@@H]1[C@@H](CO)[C@H](O)C[C@@H]1O)c1ccncc1`: -75.19%.
Same read-out and setting: with `O=C(N/N=C1/C2C[C@H]3C(C2C(=O)O)[C@@H]13)c1ccncc1` (some centres undefined) the figure was -16.35%; with `CC(C)(C)[Si](C)(C)OCC1C2C[C@H]3C1[C@@H]3/C2=N/NC(=O)c1ccncc1` (some centres undefined), -48.28%; with `O=C(N/N=C/[C@@H]1C[C@H](CO)[C@@H]2CCC[C@@H]21)c1ccncc1`, -36.93%.
Take `NNC(=O)c1ccncc1` [ISONIAZID]: the Inhibition is recorded as -55.93%.
